“And” between values parts separate entries of the source, which are not always exact repeats. Equal entries are not always repeated. Inconclusive results are not listed. Where a structure was tested more than once in an assay, its records may differ in their call. The source made the active and inactive calls. How the source made its calls, unless noted: active means hit-call score of the fitted dose curve at least 0.9, where 1 is the maximum; inactive means score below 0.9.
Legend:
[1] = ATG_PBREM_CIS: Attagene CIS-FACTORIAL HepG2 Assay for human Phenobarbital-responsive Enhancer Module (PBREM) (AID 2282955); settings: HepG2 PBREM cis-reporter, Attagene multiplexed transcription; actives raise or lower the signal
How it was run: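 HepG2 cells transiently transfected with multiple cis-regulated reporter transcription units; endogenous factor activity at the PBREM element measured as reporter mRNA 24 h after dosing, via RT-PCR and capillary electrophoresis of fluorescent fragments; bidirectional fitting versus DMSO.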

[2] = molecular target: Paired box protein Pax-6 (Homo sapiens) (UniProt P26367); test: ATG_Pax6_CIS: Attagene CIS-FACTORIAL HepG2 Assay for human Paired Box 6 (PAX6) (AID 2282956); settings: HepG2 CIS-FACTORIAL PAX6 reporter transcription, RNA readout; actives raise or lower the signal
How it was run: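 Readout: reporter transcript fluorescence after RT-PCR and capillary electrophoresis. Cells: HepG2, transiently transfected with cis-regulated MRTUs. Exposure 24 h. Gain or loss of signal fitted bidirectionally relative to DMSO.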

[3] = ATG_PXRE_CIS: Attagene CIS-FACTORIAL HepG2 Assay for human Pregnane X Receptor Element (PXRE) (AID 2282957); settings: HepG2 Attagene CIS-FACTORIAL PXRE reporter, mRNA; actives raise or lower the signal
How it was run: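 Bidirectional activity, baselined to DMSO, derived from reporter mRNA fluorescence (RT-PCR plus capillary electrophoresis) in HepG2 cells bearing cis-promoter reporter units, 24 h exposure.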

[4] = ATG_RORE_CIS: Attagene CIS-FACTORIAL HepG2 Assay for human RAR-related Orphan Receptor Element (RORE) (AID 2282959); settings: HepG2 Attagene cis-factorial RORE reporter, mRNA; actives raise or lower the signal
How it was run: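 HepG2 cells transiently transfected with multiple cis-element reporter transcription units, exposed to chemical for 24 h. Reporter mRNA quantified by RT-PCR, 6-FAM primer-extension labeling, HpaI digestion and capillary electrophoresis; bidirectional fit versus DMSO baseline.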

[5] = ATG_Sox_CIS: Attagene CIS-FACTORIAL HepG2 Assay for human SRY-box transcription factor (SOX) (AID 2282960); settings: HepG2 Attagene cis-factorial SOX reporter, mRNA; actives raise or lower the signal
How it was run: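 HepG2 cells transiently transfected with cis-element-driven multiple reporter transcription units, dosed 24 h; reporter mRNA measured by RT-PCR, FAM labelling, HpaI digestion and capillary electrophoresis. Bidirectional fit versus DMSO baseline.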

[6] = molecular target: Transcription factor Sp1 (Homo sapiens) (UniProt P08047); test: ATG_Sp1_CIS: Attagene CIS-FACTORIAL HepG2 Assay for human Specificity Protein 1 (Sp1) (AID 2282961); settings: HepG2 Sp1 cis-reporter transcription, actives raise or lower the signal
How it was run: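 HepG2 cells transiently transfected with multiple reporter transcription units driven by cis-regulatory elements; Sp1-responsive reporter mRNA measured 24 h after dosing by RT-PCR and capillary electrophoresis fluorescence, fitted bidirectionally against DMSO baseline.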

[7] = ATG_SREBP_CIS: Attagene CIS-FACTORIAL HepG2 Assay for human Sterol Regulatory Element Binding (SREBP) (AID 2282962); settings: HepG2 Attagene cis-factorial SREBP reporter, mRNA; actives raise or lower the signal
How it was run: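 Readout: fluorescent reporter-transcript peaks resolved by capillary electrophoresis after RT-PCR. Cells were human HepG2 carrying transfected cis-promoter reporter constructs, dosed for 24 h. Gain or loss of signal was fitted against DMSO controls.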

[8] = molecular target: Signal transducer and activator of transcription 3 (Homo sapiens) (UniProt P40763); test: ATG_STAT3_CIS: Attagene CIS-FACTORIAL HepG2 Assay for human Signal Transducer and Activator of Transcription 3 (STAT3) (AID 2282963); settings: HepG2, Attagene cis-factorial STAT3 reporter transcription; actives raise or lower the signal
How it was run: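 Cis-factorial format: endogenous transcription factors in HepG2 drive transfected reporter units. After 24 h treatment, reporter RNA was reverse-transcribed, amplified, FAM-labelled and HpaI-digested before CE analysis; activity scored in both directions against DMSO.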

[9] = ATG_TA_CIS: Attagene CIS-FACTORIAL HepG2 Assay for human TA Basal Promoter (AID 2282964); settings: HepG2 Attagene CIS-factorial TA basal promoter reporter; actives raise or lower the signal
How it was run: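 HepG2 cells transiently transfected with multiple reporter units under cis promoter elements, reporting endogenous transcription factor activity; this endpoint tracks the TA basal promoter as background control. Reporter mRNA after 24 h dosing measured by RT-PCR/capillary electrophoresis; bidirectional fits versus DMSO.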

[10] = ATG_TCF_b_cat_CIS: Attagene CIS-FACTORIAL HepG2 Assay for human T-Cell-Factor with beta-catenin (TCF/b-cat) (AID 2282965); settings: HepG2 TCF/beta-catenin cis-reporter transcription, actives raise or lower the signal
How it was run: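 Endogenous TCF/LEF activity read as reporter transcript level via RT-PCR and capillary electrophoresis fluorescence in transfected HepG2, 24 h exposure; gain or loss of signal fitted against DMSO controls.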

[11] = ATG_TAL_CIS: Attagene CIS-FACTORIAL HepG2 Assay for human TAL Basal Promoter (AID 2282966); settings: HepG2 Attagene cis-factorial TAL promoter reporter; actives raise or lower the signal;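 further: background control endpoint measuring basal TAL promoter reporter mRNA not a specific factor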
How it was run: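 Human hepatoma HepG2 cells, transfected with promoter-regulated reporter units, were treated 24 h. Reporter transcript levels, measured through RT-PCR and capillary electrophoresis, were fitted for gain or loss relative to DMSO.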

[12] = ATG_TGFb_CIS: Attagene CIS-FACTORIAL HepG2 Assay for human Transforming Growth Factor (TGF) (AID 2282967); settings: HepG2 Attagene CIS TGFb reporter, mRNA transcription; actives raise or lower the signal
How it was run: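 HepG2 cells transiently transfected with cis-promoter-driven multiple reporter units measure endogenous TF activity; reporter mRNA quantified at 24 h by RT-PCR, FAM labeling, HpaI digestion and capillary electrophoresis. Bidirectional fit vs DMSO.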

[13] = molecular target: Nuclear receptor subfamily 1 group I member 3 (Homo sapiens) (UniProt Q14994); test: ATG_CAR_TRANS: Attagene TRANS-FACTORIAL HepG2 Assay for human Constitutive Androstane Receptor (CAR) (AID 2282969; active means hit-call score of the fitted dose curve at least 0.9, where 1 is the maximum;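 further: activators raise reporter mRNA above DMSO so AC50 marks induction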); settings: HepG2 Attagene TRANS-FACTORIAL CAR reporter
How it was run: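 Signal is reporter mRNA induction relative to DMSO, measured 24 h after dosing by RT-PCR with fluorescent primer extension and capillary electrophoresis. Human HepG2 liver cells carried transiently transfected chimeric NR-Gal4/GAL4-UAS reporter constructs.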

[14] = molecular target: Estrogen receptor (Homo sapiens) (UniProt P03372); test: ATG_ERa_TRANS: Attagene TRANS-FACTORIAL HepG2 Assay for human Estrogen Receptor alpha (ERa) (AID 2282970; active means hit-call score of the fitted dose curve at least 0.9, where 1 is the maximum); settings: HepG2 Attagene TRANS ERa GAL4 reporter, mRNA
How it was run: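 Signal derives from fluorescence of labelled reporter PCR fragments separated by capillary electrophoresis. HepG2 cells transiently carrying multiple GAL4-UAS reporter units were treated 24 hours, and induction above DMSO baseline was fitted as activity.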

[15] = molecular target: X-box-binding protein 1 (Homo sapiens) (UniProt P17861); test: ATG_Xbp1_CIS: Attagene CIS-FACTORIAL HepG2 Assay for human X-box Binding Protein 1 (XBP1) (AID 2282972); settings: HepG2 XBP1 cis-element reporter, Attagene multiplex; actives raise or lower the signal
How it was run: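 Read-out: fluorescent reporter mRNA fragments resolved by capillary electrophoresis after RT-PCR. Human HepG2 liver cells carried transfected cis-promoter reporter units and were exposed to chemicals for 24 hours. Gain or loss of signal fitted relative to DMSO baseline.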

[16] = ATG_M_19_TRANS: Attagene TRANS-FACTORIAL HepG2 Assay for M19 Transcription Factor (Internal Marker) (AID 2282974; active means hit-call score of the fitted dose curve at least 0.9, where 1 is the maximum); settings: HepG2 Attagene TRANS-FACTORIAL M19 internal marker reporter
How it was run: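 HepG2 cells transiently transfected with multiple GAL4-UAS reporter transcription units were exposed to chemicals for 24 h. Reporter mRNA was read by RT-PCR, 6-FAM primer extension, HpaI digestion and capillary electrophoresis; gain of signal fitted relative to DMSO.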

[17] = ATG_GAL4_TRANS: Attagene TRANS-FACTORIAL HepG2 Assay for GAL4 (Internal Marker) (AID 2282976; active means hit-call score of the fitted dose curve at least 0.9, where 1 is the maximum); settings: HepG2 Attagene TRANS GAL4 internal marker reporter
How it was run: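 Liver HepG2 line bearing multiplexed GAL4-UAS reporter constructs; 24 h chemical treatment. Transcripts were quantified as fluorescent fragments on capillary electrophoresis after RT-PCR and HpaI cut, with activity fitted upward from DMSO.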

[18] = molecular target: Estrogen-related receptor gamma (Homo sapiens) (UniProt P62508); test: ATG_ERRg_TRANS: Attagene TRANS-FACTORIAL HepG2 Assay for human Estrogen-Related Receptor gamma (ERRg) (AID 2282977; active means hit-call score of the fitted dose curve at least 0.9, where 1 is the maximum;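 further: hits increase reporter signal over DMSO so potencies reflect activators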); settings: HepG2 Attagene TRANS reporter, ERRg transactivation
How it was run: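 Readout: fluorescent reporter-mRNA fragments resolved by capillary electrophoresis after RT-PCR and HpaI cut. Cells: transiently transfected HepG2 carrying GAL4-UAS reporters driven by exogenous NR-Gal4 chimeras, dosed 24 h. Activity fitted upward relative to DMSO baseline.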

[19] = ATG_PPRE_CIS: Attagene CIS-FACTORIAL HepG2 Assay for human Peroxisome Proliferator-activated Response Element (PPRE) (AID 2282958); settings: HepG2 PPRE cis-element reporter, Attagene transcription factor profiling; actives raise or lower the signal
How it was run: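 HepG2 cells transiently transfected with multiplexed cis-element reporter units measure endogenous transcription factor activity. After 24 h compound exposure, reporter mRNA is quantified by RT-PCR, 6-FAM labeling, HpaI digestion and capillary electrophoresis; bidirectional fits are made against DMSO baseline.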

Estrogen-related receptor gamma (Homo sapiens), sequence (P62508 whole entry, looked up, the tested form may be a part): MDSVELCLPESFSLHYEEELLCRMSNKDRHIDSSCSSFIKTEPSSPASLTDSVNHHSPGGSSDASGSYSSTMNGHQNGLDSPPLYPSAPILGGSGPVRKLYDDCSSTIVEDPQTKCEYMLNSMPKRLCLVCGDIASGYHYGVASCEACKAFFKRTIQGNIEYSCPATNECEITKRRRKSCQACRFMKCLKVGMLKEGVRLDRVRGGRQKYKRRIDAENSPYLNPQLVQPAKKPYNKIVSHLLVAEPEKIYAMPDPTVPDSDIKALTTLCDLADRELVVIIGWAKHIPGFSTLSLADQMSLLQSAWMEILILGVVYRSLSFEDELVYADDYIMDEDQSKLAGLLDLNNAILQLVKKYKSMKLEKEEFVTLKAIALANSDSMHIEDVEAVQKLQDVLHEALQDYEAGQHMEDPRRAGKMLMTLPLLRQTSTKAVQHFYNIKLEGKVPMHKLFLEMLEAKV
Nuclear receptor subfamily 1 group I member 3 (Homo sapiens), sequence (Q14994 whole entry, looked up, the tested form may be a part): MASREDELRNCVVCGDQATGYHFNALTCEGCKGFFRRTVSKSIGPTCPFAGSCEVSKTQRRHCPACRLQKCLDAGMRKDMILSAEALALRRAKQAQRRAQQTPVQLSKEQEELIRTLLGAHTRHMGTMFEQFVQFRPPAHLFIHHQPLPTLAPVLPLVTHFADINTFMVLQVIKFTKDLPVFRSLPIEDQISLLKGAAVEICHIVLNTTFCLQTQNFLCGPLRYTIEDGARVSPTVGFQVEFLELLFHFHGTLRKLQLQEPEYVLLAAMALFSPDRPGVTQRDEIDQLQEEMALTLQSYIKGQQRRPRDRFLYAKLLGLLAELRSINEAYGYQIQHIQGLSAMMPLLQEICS
Paired box protein Pax-6 (Homo sapiens), sequence (P26367 whole entry, looked up): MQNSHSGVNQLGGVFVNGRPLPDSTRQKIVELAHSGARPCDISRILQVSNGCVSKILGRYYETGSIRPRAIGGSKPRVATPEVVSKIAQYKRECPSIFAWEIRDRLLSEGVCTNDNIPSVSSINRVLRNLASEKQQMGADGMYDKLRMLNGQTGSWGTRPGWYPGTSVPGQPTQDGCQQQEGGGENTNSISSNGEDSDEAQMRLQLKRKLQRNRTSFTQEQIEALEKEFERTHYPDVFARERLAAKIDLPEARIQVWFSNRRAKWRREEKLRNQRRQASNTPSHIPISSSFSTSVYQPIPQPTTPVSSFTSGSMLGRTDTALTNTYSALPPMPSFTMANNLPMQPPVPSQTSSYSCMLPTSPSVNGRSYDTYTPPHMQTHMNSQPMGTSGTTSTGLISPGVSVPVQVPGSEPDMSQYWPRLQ
Estrogen receptor (Homo sapiens), sequence (P03372 whole entry, looked up, the tested form may be a part): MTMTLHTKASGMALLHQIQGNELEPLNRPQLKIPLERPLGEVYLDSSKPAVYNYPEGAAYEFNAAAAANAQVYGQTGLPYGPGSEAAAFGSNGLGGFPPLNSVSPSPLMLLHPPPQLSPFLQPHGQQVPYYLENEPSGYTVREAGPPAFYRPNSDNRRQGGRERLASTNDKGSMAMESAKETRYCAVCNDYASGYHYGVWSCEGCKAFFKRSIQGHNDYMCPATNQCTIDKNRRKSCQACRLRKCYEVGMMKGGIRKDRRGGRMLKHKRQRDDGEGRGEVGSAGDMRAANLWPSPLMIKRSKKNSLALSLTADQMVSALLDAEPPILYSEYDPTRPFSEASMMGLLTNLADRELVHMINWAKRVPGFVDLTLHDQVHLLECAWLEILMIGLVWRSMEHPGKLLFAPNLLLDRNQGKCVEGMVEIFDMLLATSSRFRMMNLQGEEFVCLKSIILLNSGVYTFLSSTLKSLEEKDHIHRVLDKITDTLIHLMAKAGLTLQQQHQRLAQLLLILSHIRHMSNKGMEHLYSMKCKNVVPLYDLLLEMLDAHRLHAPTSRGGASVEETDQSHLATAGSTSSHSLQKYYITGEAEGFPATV
Signal transducer and activator of transcription 3 (Homo sapiens), sequence (P40763 whole entry, looked up): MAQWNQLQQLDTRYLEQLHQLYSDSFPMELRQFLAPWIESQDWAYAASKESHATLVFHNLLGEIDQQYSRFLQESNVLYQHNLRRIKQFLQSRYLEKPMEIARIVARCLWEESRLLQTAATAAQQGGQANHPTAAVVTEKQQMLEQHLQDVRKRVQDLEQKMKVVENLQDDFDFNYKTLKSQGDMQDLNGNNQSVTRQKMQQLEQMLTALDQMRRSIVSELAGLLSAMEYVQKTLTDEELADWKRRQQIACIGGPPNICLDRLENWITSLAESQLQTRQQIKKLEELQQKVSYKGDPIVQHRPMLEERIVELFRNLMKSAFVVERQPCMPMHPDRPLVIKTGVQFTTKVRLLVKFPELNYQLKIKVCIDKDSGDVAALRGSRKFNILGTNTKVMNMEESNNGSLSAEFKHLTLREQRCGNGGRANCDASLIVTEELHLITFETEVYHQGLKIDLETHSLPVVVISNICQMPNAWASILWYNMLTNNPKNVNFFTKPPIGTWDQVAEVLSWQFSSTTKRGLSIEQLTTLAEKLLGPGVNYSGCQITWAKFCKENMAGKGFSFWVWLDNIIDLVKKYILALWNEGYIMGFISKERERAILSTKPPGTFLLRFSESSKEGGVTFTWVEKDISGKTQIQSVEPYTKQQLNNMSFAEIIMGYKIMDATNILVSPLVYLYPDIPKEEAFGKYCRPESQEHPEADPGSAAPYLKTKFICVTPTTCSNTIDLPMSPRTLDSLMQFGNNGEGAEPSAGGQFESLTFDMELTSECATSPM
X-box-binding protein 1 (Homo sapiens), sequence (P17861 whole entry, looked up, the tested form may be a part): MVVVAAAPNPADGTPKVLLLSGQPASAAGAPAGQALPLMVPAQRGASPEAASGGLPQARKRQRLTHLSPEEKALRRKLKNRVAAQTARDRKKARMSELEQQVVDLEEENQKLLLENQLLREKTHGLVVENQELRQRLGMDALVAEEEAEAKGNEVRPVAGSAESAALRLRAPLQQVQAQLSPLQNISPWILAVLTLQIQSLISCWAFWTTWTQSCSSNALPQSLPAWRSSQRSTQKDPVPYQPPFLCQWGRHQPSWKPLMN
Transcription factor Sp1 (Homo sapiens), sequence (P08047 whole entry, looked up): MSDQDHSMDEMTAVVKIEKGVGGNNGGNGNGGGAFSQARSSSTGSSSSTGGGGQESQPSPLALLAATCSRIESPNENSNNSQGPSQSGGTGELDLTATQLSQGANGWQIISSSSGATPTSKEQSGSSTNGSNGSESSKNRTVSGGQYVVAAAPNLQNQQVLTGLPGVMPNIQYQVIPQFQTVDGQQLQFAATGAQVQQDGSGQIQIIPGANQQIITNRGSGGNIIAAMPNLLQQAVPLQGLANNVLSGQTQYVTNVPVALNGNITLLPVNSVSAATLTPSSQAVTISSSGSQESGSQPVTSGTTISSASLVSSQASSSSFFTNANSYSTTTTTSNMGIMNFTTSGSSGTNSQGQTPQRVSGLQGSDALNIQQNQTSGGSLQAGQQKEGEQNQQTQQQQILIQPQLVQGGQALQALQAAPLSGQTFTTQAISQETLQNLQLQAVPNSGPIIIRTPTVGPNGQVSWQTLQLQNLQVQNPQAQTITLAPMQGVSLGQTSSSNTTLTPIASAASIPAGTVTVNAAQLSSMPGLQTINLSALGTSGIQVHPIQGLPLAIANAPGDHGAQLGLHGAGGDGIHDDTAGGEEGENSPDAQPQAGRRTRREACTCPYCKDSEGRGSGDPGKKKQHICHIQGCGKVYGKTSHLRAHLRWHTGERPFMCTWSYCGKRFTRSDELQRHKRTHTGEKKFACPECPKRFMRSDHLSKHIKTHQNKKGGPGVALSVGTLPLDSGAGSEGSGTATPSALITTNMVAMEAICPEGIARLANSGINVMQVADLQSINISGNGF

Structure (SMILES): CCCCOC(=O)c1ccccc1C(=O)OCCCC
- AC50 [1]: 27.5 µM (active) and 67 µM (active) and 50 µM (active)
- outcome [1]: inactive
- outcome [2]: inactive
- AC50 [3]: 27.4 µM (active) [middle of 5 runs]
- AC50 [4]: 29 µM (active) and 50 µM (active)
- outcome [4]: inactive
- outcome [5]: inactive
- outcome [6]: inactive
- AC50 [7]: 75.8 µM (active)
- outcome [7]: inactive
- outcome [8]: inactive
- AC50 [9]: 39.8 µM (active)
- outcome [9]: inactive
- outcome [10]: inactive
- outcome [11]: inactive
- AC50 [12]: 65.8 µM (active)
- outcome [12]: inactive
- outcome [13]: inactive
- outcome [14]: inactive
- outcome [15]: inactive
- outcome [16]: inactive
- outcome [17]: inactive
- outcome [18]: inactive

Structure (SMILES): N#Cc1nn(-c2c(Cl)cc(C(F)(F)F)cc2Cl)c(N)c1S(=O)C(F)(F)F (centres undefined)
- AC50 [1]: 19.4 µM (active)
- outcome [1]: inactive
- AC50 [2]: 48.4 µM (active)
- outcome [2]: inactive
- AC50 [3]: 2.37 µM (active) and 44.9 µM (active)
- AC50 [19]: 22.8 µM (active)
- outcome [19]: inactive
- outcome [4]: inactive
- outcome [5]: inactive
- outcome [6]: inactive
- outcome [7]: inactive
- outcome [8]: inactive
- outcome [9]: inactive
- outcome [10]: inactive
- outcome [11]: inactive
- outcome [12]: inactive
- outcome [13]: inactive
- AC50 [14]: 11.8 µM (active)
- outcome [14]: inactive
- AC50 [15]: 15.3 µM (active)
- outcome [15]: inactive
- outcome [16]: inactive
- outcome [17]: inactive
- outcome [18]: inactive

Structure (SMILES): OC(c1ccc(Cl)cc1)(c1cncnc1)c1ccccc1Cl (centres undefined)
- outcome [1]: inactive
- outcome [2]: inactive
- AC50 [3]: 2.17 µM (active)
- outcome [3]: inactive
- outcome [19]: inactive
- outcome [4]: inactive
- outcome [5]: inactive
- AC50 [6]: 12.6 µM (active)
- outcome [6]: inactive
- outcome [7]: inactive
- outcome [8]: inactive
- outcome [9]: inactive
- outcome [10]: inactive
- outcome [11]: inactive
- outcome [12]: inactive
- outcome [13]: inactive
- AC50 [14]: 3.2 µM (active)
- outcome [14]: inactive
- outcome [15]: inactive
- outcome [16]: inactive
- outcome [17]: inactive
- outcome [18]: inactive

Structure (SMILES): CCOC(=O)CC(SP(=S)(OC)OC)C(=O)OCC (centres undefined)
- outcome [1]: inactive
- AC50 [2]: 100 µM (active)
- outcome [2]: inactive
- AC50 [3]: 2.27 µM (active) and 12.2 µM (active)
- AC50 [19]: 83.1 µM (active) and 32.5 µM (active)
- AC50 [4]: 150 µM (active)
- outcome [4]: inactive
- outcome [5]: inactive
- outcome [6]: inactive
- outcome [7]: inactive
- outcome [8]: inactive
- outcome [9]: inactive
- outcome [10]: inactive
- AC50 [11]: 0.00921 µM (active)
- outcome [11]: inactive
- outcome [12]: inactive
- outcome [13]: inactive
- AC50 [14]: 68 µM (active) and 32.4 µM (active)
- AC50 [15]: 100 µM (active)
- outcome [15]: inactive
- outcome [16]: inactive

Structure (SMILES): CCCCNC(=O)OCC#CI
- AC50 [1]: 25.9 µM (active)
- outcome [1]: inactive
- AC50 [2]: 32.7 µM (active)
- outcome [2]: inactive
- AC50 [3]: 48.6 µM (active) and 1.56 µM (active) and 1.73 µM (active)
- AC50 [19]: 26.3 µM (active)
- outcome [19]: inactive
- AC50 [4]: 27.3 µM (active)
- outcome [4]: inactive
- AC50 [5]: 26.5 µM (active)
- outcome [5]: inactive
- AC50 [6]: 31.9 µM (active)
- outcome [6]: inactive
- outcome [7]: inactive
- AC50 [8]: 60.2 µM (active)
- outcome [8]: inactive
- AC50 [9]: 27.7 µM (active)
- outcome [9]: inactive
- AC50 [10]: 26.8 µM (active)
- outcome [10]: inactive
- outcome [11]: inactive
- AC50 [12]: 25.4 µM (active)
- outcome [12]: inactive
- outcome [13]: inactive
- AC50 [14]: 25.4 µM (active)
- outcome [14]: inactive
- AC50 [15]: 45.5 µM (active)
- outcome [15]: inactive
- outcome [18]: inactive
